Assay results from PubChem BioAssay AID1159580 (chemical genetic matrix, 2015).
Among all 5,500 compounds or so, about 2,000 (36%) were called active. About 18% were inconclusive and are not listed. Rule as the data show it: active = normalized growth mostly below about 0.91 (no sharp cut-off); inconclusive = no clear call, values can overlap the other calls; inactive = mostly above about 0.92. This is one part of the list.

Experiment: chemical genetic growth profiling, strain panel (AID 1159580);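 also: tested at 20 µM; growth read once vehicle control cultures reached saturation at 30 °C; 1 = growth at the plate median or of vehicle wells; lower values mean less growth of the strain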
Conditions: growth OD

Measured: normalized growth

CC(=O)O[C@H]1C[C@@]2(C)[C@H](c3ccoc3)OC(=O)[C@H]3O[C@]32[C@@]2(C)C1[C@]1(C)C(C[C@H]2OC(C)=O)C(C)(C)[C@H](OC(C)=O)C[C@@H]1OC(C)=O (some centres undefined)
inactive: S. cerevisiae deletion strains, locus YJL168C, strain set2, active compounds read low 0.99 | S. cerevisiae deletion strains, locus YJL187C, strain SWE1 (second series), active compounds read low 0.976 | S. cerevisiae deletion strains, locus YJR043C, strain POL32, active compounds read low 0.974 | S. cerevisiae deletion strains, locus YKL009W, strain mrt4, active compounds read low 0.912 | S. cerevisiae deletion strains, locus YKL068W, active compounds read low 0.978 | S. cerevisiae deletion strains, locus YKL085W, strain MDH1 (second series), active compounds read low 0.973 | S. cerevisiae deletion strains, locus YKL085W, strain MDH1, active compounds read low 0.973 | S. cerevisiae deletion strains, locus YKL160W, strain elf1, active compounds read low 1.05 | S. cerevisiae deletion strains, locus YKR001C, strain vps1, active compounds read low 0.982 | S. cerevisiae deletion strains, locus YKR026C, strain gcn3, active compounds read low 0.978 | S. cerevisiae deletion strains, locus YKR091W, strain srl3, active compounds read low 0.995 | S. cerevisiae deletion strains, locus YLL001W, strain dnm1, active compounds read low 0.977 | S. cerevisiae deletion strains, locus YLL026W, active compounds read low 0.974 | S. cerevisiae deletion strains, locus YLL041C, strain sdh2, active compounds read low 0.998 | S. cerevisiae deletion strains, locus YLR027C, strain aat2, active compounds read low 0.965 | S. cerevisiae deletion strains, locus YLR039C, strain RIC1, active compounds read low 0.959 | S. cerevisiae deletion strains, locus YLR058C, strain SHM2, active compounds read low 0.978 | S. cerevisiae deletion strains, locus YLR102C, strain apc9, active compounds read low 0.979 | S. cerevisiae deletion strains, locus YLR221C, strain rsa3, active compounds read low 0.987 | S. cerevisiae deletion strains, locus YLR258W, strain gsy2, active compounds read low 1.02 | S. cerevisiae deletion strains, locus YLR262C, strain YPT6 (second series), active compounds read low 1.03 | S. cerevisiae deletion strains, locus YLR268W, strain sec22, active compounds read low 0.975 | S. cerevisiae deletion strains, locus YLR320W, strain mms22, active compounds read low 0.999 | S. cerevisiae deletion strains, locus YLR342W, strain FKS1, active compounds read low 0.995 | S. cerevisiae deletion strains, locus YLR357W, strain rsc2, active compounds read low 1.01 | S. cerevisiae deletion strains, locus YLR370C, strain arc18, active compounds read low 0.961 | S. cerevisiae deletion strains, locus YLR371W, strain rom2, active compounds read low 0.982 | S. cerevisiae deletion strains, locus YLR384C, strain iki3, active compounds read low 1.01 | S. cerevisiae deletion strains, locus YLR418C, strain cdc73, active compounds read low 1.01 | S. cerevisiae deletion strains, locus YML016C, strain PPZ1, active compounds read low 0.984 | S. cerevisiae deletion strains, locus YML032C, strain rad52, active compounds read low 0.977 | S. cerevisiae deletion strains, locus YML120C, strain ndi1, active compounds read low 1.02 | S. cerevisiae deletion strains, locus YML124C, strain tub3, active compounds read low 0.993 | S. cerevisiae deletion strains, locus YMR058W, strain fet3, active compounds read low 0.988 | S. cerevisiae deletion strains, locus YMR078C, strain ctf18, active compounds read low 0.955 | S. cerevisiae deletion strains, locus YMR125W, strain sto1, active compounds read low 1.02 | S. cerevisiae deletion strains, locus YMR129W, active compounds read low 0.985 | S. cerevisiae deletion strains, locus YMR205C, strain PFK2, active compounds read low 1.01 | S. cerevisiae deletion strains, locus YMR223W, strain ubp8, active compounds read low 0.991 | S. cerevisiae deletion strains, locus YMR231W, strain pep5, active compounds read low 0.979 | S. cerevisiae deletion strains, locus YMR263W, strain SAP30, active compounds read low 0.969 | S. cerevisiae deletion strains, locus YMR307W, strain GAS1, active compounds read low 1.05 | S. cerevisiae deletion strains, locus YNL067W, strain RPL9B, active compounds read low 0.996 | S. cerevisiae deletion strains, locus YNL071W, strain lat1, active compounds read low 0.999 | S. cerevisiae deletion strains, locus YNL128W, strain TEP1, active compounds read low 0.971 | S. cerevisiae deletion strains, locus YNL153C, strain GIM3, active compounds read low 0.985 | S. cerevisiae deletion strains, locus YNL209W, strain ssb2, active compounds read low 0.992 | S. cerevisiae deletion strains, locus YNL233W, strain BNI4, active compounds read low 1 | S. cerevisiae deletion strains, locus YNL248C, strain rpa49, active compounds read low 0.984 | S. cerevisiae deletion strains, locus YNL250W, strain rad50, active compounds read low 0.97 | S. cerevisiae deletion strains, locus YNL271C, strain bni1, active compounds read low 0.979 | S. cerevisiae deletion strains, locus YNL298W, strain CLA4, active compounds read low 0.968 | S. cerevisiae deletion strains, locus YNL307C, strain MCK1, active compounds read low 0.991 | S. cerevisiae deletion strains, locus YNL322C, strain KRE1 (second series), active compounds read low 0.985 | S. cerevisiae deletion strains, locus YNR049C, strain mso1, active compounds read low 0.985 | S. cerevisiae deletion strains, locus YNR052C, strain pop2, active compounds read low 0.98 | S. cerevisiae deletion strains, locus YOL006C, strain TOP1, active compounds read low 0.959 | S. cerevisiae deletion strains, locus YOL012C, strain htz1 1.13 | S. cerevisiae deletion strains, locus YOL147C, strain pex11, active compounds read low 0.987 | S. cerevisiae deletion strains, locus YOR001W, strain rrp6, active compounds read low 0.919 | S. cerevisiae deletion strains, locus YOR061W, strain CKA2, active compounds read low 0.966 | S. cerevisiae deletion strains, locus YOR069W, strain VPS5, active compounds read low 0.992 | S. cerevisiae deletion strains, locus YOR070C, strain gyp1, active compounds read low 1 | S. cerevisiae deletion strains, locus YOR080W, strain dia2, active compounds read low 0.963 | S. cerevisiae deletion strains, locus YOR083W, strain WHI5, active compounds read low 1.04 | S. cerevisiae deletion strains, locus YOR106W, strain vam3, active compounds read low 1.03 | S. cerevisiae deletion strains, locus YOR136W, strain idh2, active compounds read low 0.974 | S. cerevisiae deletion strains, locus YOR144C, strain elg1, active compounds read low 0.989 | S. cerevisiae deletion strains, locus YOR184W, strain ser1, active compounds read low 0.966 | S. cerevisiae deletion strains, locus YOR265W, strain rbl2, active compounds read low 0.951 | S. cerevisiae deletion strains, locus YOR270C, strain vph1, active compounds read low 0.879 | S. cerevisiae deletion strains, locus YOR290C, strain snf2, active compounds read low 1.05 | S. cerevisiae deletion strains, locus YOR316C, strain cot1, active compounds read low 0.982 | S. cerevisiae deletion strains, locus YPL051W, strain arl3, active compounds read low 0.995 | S. cerevisiae deletion strains, locus YPL055C, strain LGE1, active compounds read low 0.964 | S. cerevisiae deletion strains, locus YPL078C, strain atp4, active compounds read low 1.05 | S. cerevisiae deletion strains, locus YPL106C, strain sse1, active compounds read low 1.03 | S. cerevisiae deletion strains, locus YPL240C, strain hsp82, active compounds read low 0.986 | S. cerevisiae deletion strains, locus YPR119W, strain clb2, active compounds read low 0.983 | S. cerevisiae deletion strains, locus YPR141C, strain kar3, active compounds read low 0.984 | S. cerevisiae deletion strains, locus YPR163C, strain tif3, active compounds read low 0.989 | S. cerevisiae deletion strains, locus YPR167C, strain met16, active compounds read low 0.984 | S. cerevisiae deletion strains, strain wtn01, active compounds read low 0.94 | S. cerevisiae strains, strain wild type, active compounds read low 0.993
